Results as given in PubChem BioAssay (NCATS).
Results filed as inconclusive are left out. Unless noted, calls come from the whole dose curve; as a rule, active = well fitted curve in either direction with a large enough effect (not every such curve was filed as active); inconclusive = small, poorly fitted or top-dose-only effect, or another doubt; inactive = flat fitted curve, though single readings scatter.

Assays:
[1] = AP1 Signaling Pathway (AID 357); conditions: ME-180 AP-1-bla reporter, EGF-induced, beta-lactamase ratio, 5 h; at 17.2 µM (top of the series) unless noted;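 note: ME-180 reporter cells stimulated with EGF at its EC50 level; % is set by controls: 0 for no effect and ±100 for the full control effect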
How it was run: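 First, ME-180 AP-1-bla cells were cultured overnight at 37 °C in low-serum Opti-MEM. Next, titrated compounds with EC50 EGF were incubated 5 hours. Finally, CCF4 was added for 2.5 hours and the 460/530 nm ratio recorded.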

[2] = NFAT Signaling Pathway (AID 444); conditions: Jurkat NFAT-bla M1, carbachol, beta-lactamase ratio, 5 h; at 17.2 µM (top of the series) unless noted;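 note: carbachol stimulus at about its EC50 of 1 µM final; % is set by controls: 0 for no effect and ±100 for the full control effect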
How it was run: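 Read-out: CCF4 FRET ratio (460 nm/530 nm) after 1 h RT dye loading, used for %activity and AC50 from titration series. Cells: Jurkat NFAT-β-lactamase/M1 line, treated with compound plus 1 uM carbachol for 5 h, 37 °C.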

[3] = Stat Signaling Pathway (AID 446); conditions: ME-180 SIE beta-lactamase reporter, IL-6 stimulated, 5 h; at 17.2 µM (top of the series) unless noted;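 note: ME-180 cervical cancer cells given 40 pM IL-6 alongside compound; SIE-controlled beta-lactamase reporter measured as 460/530 nm FRET emission ratio; % is set by controls: 0 for no effect and ±100 for the full control effect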
How it was run: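 Screening format detects activators and inhibitors alike: ME-180 SIE-bla cells stimulated at 40 pM IL-6 for 5 hrs with compound, then dual-emission beta-lactamase read at 405 nm excitation.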

[4] = molecular target: Glucocorticoid receptor (Homo sapiens) (UniProt P04150); assay: GR-GFP Redistribution (AID 450;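 active = compounds whose dose series gives a full or clear partial fitted curve of increased nuclear translocation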; note: potency is the fitted concentration of half-maximal effect)
Sequence of Glucocorticoid receptor (Homo sapiens) (P04150 whole entry, looked up): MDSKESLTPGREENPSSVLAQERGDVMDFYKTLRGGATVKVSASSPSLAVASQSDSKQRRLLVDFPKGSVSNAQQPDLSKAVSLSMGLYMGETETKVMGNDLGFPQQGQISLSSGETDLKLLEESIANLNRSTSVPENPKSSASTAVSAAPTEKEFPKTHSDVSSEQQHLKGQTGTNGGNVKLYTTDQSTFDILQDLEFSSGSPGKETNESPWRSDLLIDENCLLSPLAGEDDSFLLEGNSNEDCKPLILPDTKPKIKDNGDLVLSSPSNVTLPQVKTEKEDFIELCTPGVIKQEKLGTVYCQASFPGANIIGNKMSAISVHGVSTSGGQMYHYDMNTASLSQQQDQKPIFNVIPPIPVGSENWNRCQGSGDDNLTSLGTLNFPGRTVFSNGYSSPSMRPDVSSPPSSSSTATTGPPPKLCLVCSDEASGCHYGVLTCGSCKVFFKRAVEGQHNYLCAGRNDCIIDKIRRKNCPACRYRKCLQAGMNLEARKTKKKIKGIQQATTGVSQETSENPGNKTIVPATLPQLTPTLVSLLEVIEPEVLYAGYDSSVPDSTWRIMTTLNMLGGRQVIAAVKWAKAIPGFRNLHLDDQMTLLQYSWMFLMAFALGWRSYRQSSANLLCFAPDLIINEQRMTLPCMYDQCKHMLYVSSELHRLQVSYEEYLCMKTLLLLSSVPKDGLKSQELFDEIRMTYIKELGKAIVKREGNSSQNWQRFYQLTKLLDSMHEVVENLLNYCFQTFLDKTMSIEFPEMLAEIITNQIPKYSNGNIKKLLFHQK

CC(=O)N(Cc1ccccc1)c1ccc(C(=O)O)cc1
inactive: activity change, negative = inhibition [1] 1.39% | activity change, negative = inhibition [2] -12.1% | activity, negative = inhibition [3] 13.1% | Potency [4] > 20.6 µM

Fc1cc(F)c(F)c(SCCc2ccncc2)c1F
inactive: activity change, negative = inhibition [1] -7.09% | activity change, negative = inhibition [2] -5.43% | activity, negative = inhibition [3] -0.589% | Potency [4] > 20.6 µM

O=C(COc1ccc(F)cc1)OCCN1CCOCC1
inactive: activity change, negative = inhibition [1] -4.17% | activity change, negative = inhibition [2] -0.67% | activity, negative = inhibition [3] 11.3% | Potency [4] > 20.6 µM

Cc1ccc(N(CC(O)CN2CCCC2)S(=O)(=O)c2ccc(C)cc2)cc1 (stereo not given)
inactive: activity change, negative = inhibition [1] 0.0608% | activity change, negative = inhibition [2] -19.4% | activity, negative = inhibition [3] 11.3% | Potency [4] > 20.6 µM

CC(C)OC(=O)CC1=NC(=O)CS1
inactive: activity change, negative = inhibition [1] 3.43% | activity change, negative = inhibition [2] 8.36% | activity, negative = inhibition [3] 9.47% | Potency [4] > 20.6 µM

COc1ccc(C(=O)N2CCC(N3CCN(c4ccccc4)CC3)CC2)cc1OC
inactive: activity change, negative = inhibition [1] 11.1% | activity change, negative = inhibition [2] 20.4% | activity, negative = inhibition [3] -1.54% | Potency [4] > 20.6 µM

O=C(c1ccccc1)c1cc(-c2ccccc2)on1
inactive: activity change, negative = inhibition [1] -5.5% | activity change, negative = inhibition [2] -10% | activity, negative = inhibition [3] -7.84% | Potency [4] > 20.6 µM

COc1ccc(-n2c(=O)c3c4c(sc3n3c(C)nnc23)CC(C)CC4)cc1 (stereo not given)
inactive: activity change, negative = inhibition [1] -0.998% | activity change, negative = inhibition [2] -0.396% | activity, negative = inhibition [3] 10.9% | Potency [4] > 20.6 µM

O=C(O)C1CC(=O)N(Cc2cccs2)C1 (stereo not given)
inactive: activity change, negative = inhibition [1] -0.708% | activity change, negative = inhibition [2] -5.3% | activity, negative = inhibition [3] 7.75% | Potency [4] > 20.6 µM

COc1ccc(C(=O)c2ccc(N3CCOCC3)cc2)c(OC)c1
inactive: activity change, negative = inhibition [1] -17.3% | activity change, negative = inhibition [2] 13.3% | activity, negative = inhibition [3] 1.25% | Potency [4] > 20.6 µM

Cn1c(=O)c2c(nc(NCC(O)CO)n2CCc2ccccc2)n(C)c1=O (stereo not given)
inactive: activity change, negative = inhibition [1] 8.87% | activity change, negative = inhibition [2] -3.8% | activity, negative = inhibition [3] 1.91% | Potency [4] > 20.6 µM

CCc1nc(N2CCN(C(=O)c3ccccc3)CC2)c(C#N)c2c1COC(C)(C)C2
inactive: activity change, negative = inhibition [1] -17.6% | activity change, negative = inhibition [2] 21.3% | activity, negative = inhibition [3] -14% | Potency [4] > 20.6 µM

O/N=C(\c1ccc2c(c1)OCCO2)C1CCCCC1
inactive: activity change, negative = inhibition [1] -6.69% | activity change, negative = inhibition [2] -7.17% | activity, negative = inhibition [3] -14% | Potency [4] > 20.6 µM

O=C1CCc2nc3ccccc3c(=O)n2N1
inactive: activity change, negative = inhibition [1] -6.16% | activity change, negative = inhibition [2] 22.2% | activity, negative = inhibition [3] -4.8% | Potency [4] > 20.6 µM

CCCC1C2C(=O)N(c3ccccc3OC)C(=O)C2ON1c1ccccc1 (stereo not given)
inactive: activity change, negative = inhibition [1] 1.4% | activity change, negative = inhibition [2] 4.89% | activity, negative = inhibition [3] 0.927% | Potency [4] > 20.6 µM

O=C(NCc1ccccc1)C1C(=O)N(Cc2ccccc2)C(=O)C1C1(O)CCCC1 (stereo not given)
inactive: activity change, negative = inhibition [1] -16.6% | activity change, negative = inhibition [2] 23.6% | activity, negative = inhibition [3] -6.02% | Potency [4] > 20.6 µM

O=C(CCN1CCc2ccccc21)c1ccc2c(c1)OCCO2
inactive: activity change, negative = inhibition [1] 7.14% | activity change, negative = inhibition [2] -15.2% | activity, negative = inhibition [3] 2.96% | Potency [4] > 20.6 µM

CCc1cc(=O)oc2cc(C)c(CN3CCCC3)c(O)c12
inactive: activity change, negative = inhibition [1] -8.92% | activity change, negative = inhibition [2] -9.64% | activity, negative = inhibition [3] -10.7% | Potency [4] > 20.6 µM

CCOC(=O)c1c(CN2CCCCC2)oc2ccc(OC)cc12
inactive: activity change, negative = inhibition [1] 21.2% | activity change, negative = inhibition [2] 14.1% | activity, negative = inhibition [3] 0.706% | Potency [4] > 20.6 µM

CCCOc1ccc(/C(O)=C2/C(=O)C(=O)N(CCCN3CCOCC3)C2c2ccncc2)cc1 (stereo not given)
inactive: activity change, negative = inhibition [1] -5.76% | activity change, negative = inhibition [2] 16.4% | activity, negative = inhibition [3] 5.77% | Potency [4] > 20.6 µM

O=C(O)CC1SC(=Nc2cccc(C(F)(F)F)c2)NC1=O (stereo not given)
inactive: activity change, negative = inhibition [1] 7.22% | activity change, negative = inhibition [2] 9.67% | activity, negative = inhibition [3] -0.717% | Potency [4] > 20.6 µM

COC(=O)CSc1nc(N)c2c3c(sc2n1)CCCC3
inactive: activity change, negative = inhibition [1] -0.00134% | activity change, negative = inhibition [2] -7.55% | activity, negative = inhibition [3] 29.8% | Potency [4] > 20.6 µM

COC(=O)CCc1c(C)[nH]c(C(=O)OCc2ccccc2)c1C
inactive: activity change, negative = inhibition [1] -13.9% | activity change, negative = inhibition [2] -4.78% | activity, negative = inhibition [3] 5.36% | Potency [4] > 20.6 µM

CCN(CC)C(=O)COn1c(SCC(=O)N(CC)CC)nc2ccccc2c1=O
inactive: activity change, negative = inhibition [1] -3.71% | activity change, negative = inhibition [2] 17.3% | activity, negative = inhibition [3] 9.4% | Potency [4] > 20.6 µM

Cc1oc2nc(SCCCC(=O)NCCCO)nc(N)c2c1C
inactive: activity change, negative = inhibition [1] -11.8% | activity change, negative = inhibition [2] 15.2% | activity, negative = inhibition [3] 4.84% | Potency [4] > 20.6 µM
